Assay results from PubChem BioAssay AID2417 (National Center for Advancing Translational Sciences (NCATS), 2010).
Out of some 140,000 compounds screened, about 4,300 (3.1%) were called active. Another 21% or so got no clear call; they are omitted. This is one part of a sample in which actives are shown more often than they occur. Unmarked numbers belong to inactive results.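 How the source made its calls: active means readout at or below -70, meaning at least 70% loss of cells showing the perinucleolar compartment, a nuclear body marking cancer cells; inconclusive means readout between -30 and a set limit; inactive means the rest.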

Experiment: High Content Assay for Compounds that inhibit the Assembly of the Perinucleolar Compartment;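 further: plate controls were DMSO wells for no effect and camptothecin positive control wells for full effect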
Conditions: PC3M PTB-GFP, PNC prevalence imaging, 16 h; at 10 µM; active compounds read low
Summary of the method: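 PC3M cells stably expressing PTB-GFP, 750–1000 cells/well, treated 16 h at 37 °C with compound (23 nl of library stock), in duplicate. After paraformaldehyde fixation and Hoechst stain, imaged at 20x; PNC prevalence scored by image analysis.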

Going from COc1ccc(/C=C/C(=O)Nc2ccc3c(c2)OCCO3)cc1OC to COc1ccc(NC(=O)c2ccccc2[N+](=O)[O-])cc1OC, the activity change (PNC), negative = inhibition rises from -11.1% to 40.9%.

Going from Cc1cc(C(=O)OCC(=O)Nc2nnc(C(C)C)s2)c2ccccc2n1 to COCC(=O)Nc1nnc(COc2ccccc2)s1, the activity change (PNC), negative = inhibition rises from 3.82% to 5.3%.

Going from CCCc1nc2c([nH]1)C(c1cccnc1)C(C#N)=C(N)O2 (stereo unspecified) to CCc1ccc(C2C(C#N)=C(N)N(N(C)C)C3=C2C(=O)CCC3)s1 (stereo unspecified), the activity change (PNC), negative = inhibition rises from 7.34% to 36.4%.

Compared with O=C(CN1CCN(CC(=O)Nc2ccc3c(c2)OCO3)CC1)Nc1ccc(F)cc1, O=C(CN1CCN(c2ccc(F)cc2)CC1)Nc1cccc(C(F)(F)F)c1 is higher in activity change (PNC), negative = inhibition: -20.9% for the first, -19.9% for the second.

Compared with CCOC(=O)c1c(NC(=O)c2ccc(N3CCOCC3)c([N+](=O)[O-])c2)sc(C)c1C, CCOC(=O)c1c(NC(=O)c2ccc(Br)o2)sc2c1CCCC2 is lower in activity change (PNC), negative = inhibition: 28.7% for the first, 2.82% for the second.

First: CC1CCN(c2ccc(S(=O)(=O)Nc3cc(C(=O)O)cc(C(=O)O)c3)cc2[N+](=O)[O-])CC1
Second: COCCNC(=O)c1ccccc1NS(=O)(=O)c1ccc(C)c([N+](=O)[O-])c1
The activity change (PNC), negative = inhibition of the first is lower: -0.23% for the first, 33% for the second.

Compared with CCc1cccc(C)c1NC(=O)COC(=O)Cc1ccsc1, COc1cc(CCC(=O)OCC(=O)Nc2cccc(S(N)(=O)=O)c2)cc(OC)c1OC is higher in activity change (PNC), negative = inhibition: -6% for the first, 17.9% for the second.

First: C=CCNC(=S)NNC(=O)c1ccc(Br)o1
Second: COc1cc(NC(=S)NNC(=O)CC(C)C)c(OC)cc1Cl
The activity change (PNC), negative = inhibition of the first is lower: -23.4% for the first, 20.5% for the second.

First: O=c1c2c(ncn1Cc1ccccc1)nc1n2CCC1
Second: Cc1c(C(=O)N2CCOCC2)[nH]c2ccc(OCc3ccccc3)cc12
The activity change (PNC), negative = inhibition of the first is higher: -8.18% for the first, -12.2% for the second.

Compared with CCC(C(=O)OCC(=O)Nc1ccc(C(=O)Nc2ccc(OC)cc2)cc1)c1ccccc1 (stereo unspecified), CC(=O)Nc1ccc(SCC(=O)Nc2ccccc2Oc2ccccc2)cc1 is lower in activity change (PNC), negative = inhibition: 12.6% for the first, -10.5% for the second.

Going from NS(=O)(=O)c1ccc(NS(=O)(=O)/C=C/c2ccccc2)cc1 to O=c1cc(CN2CCN(S(=O)(=O)/C=C/c3ccccc3)CC2)c2ccc(O)cc2o1, the activity change (PNC), negative = inhibition falls from -5.65% to -11.6%.

Going from COc1cc(NC(=O)N2CCOCC2)cc(OC)c1 to Cc1noc(C)c1C(=O)N1CCOCC1, the activity change (PNC), negative = inhibition falls from 29.1% to 0.83%.

First: CC(C)C(=O)NC(=S)Nc1ccccc1F
Second: CC(=O)NNC1=Nc2ccccc2N(C)C(C)C1 (stereo unspecified)
The activity change (PNC), negative = inhibition of the first is lower: 28.8% for the first, 41.2% for the second.

Going from Cc1cccc(NC(=S)N(CCN(C)C)C(C)c2ccco2)c1 (stereo unspecified) to C=CCN(c1ccc(C(=O)Nc2cc(C)cc(C)c2)cc1)S(C)(=O)=O, the activity change (PNC), negative = inhibition falls from 5.52% to 0%.

First: CC1CCc2sc(C(=O)N/N=C/C3CCCCC3)cc2C1 (stereo unspecified)
Second: C/C(CC(=O)Nc1cccc(F)c1)=N\NC(=O)C(=O)NC1CCCCC1
The activity change (PNC), negative = inhibition of the first is lower: -24% for the first, 0.469% for the second.

First: COc1ccccc1N1CCN(C(=O)c2cc(-c3ccc(Br)cc3)on2)CC1
Second: COc1ccccc1N1CCN(C(=O)c2cc(-c3ccc(Cl)c(Cl)c3)on2)CC1
The activity change (PNC), negative = inhibition of the first is lower: 15.5% for the first, 321% for the second.

Going from O=C(c1ccccc1-c1ccccc1)N1CCOCC1 to Cc1cc(Oc2ccccc2)nc(N2CCOCC2)n1, the activity change (PNC), negative = inhibition rises from -12% to 31.1%.

Compared with O=C(CN1C(=O)/C(=C\c2ccc(C(F)(F)F)cc2)Sc2ccccc21)NCc1ccco1, COc1ccccc1C(=O)Nn1c(-c2cccs2)nc2ccccc2c1=O is lower in activity change (PNC), negative = inhibition: 37.6% for the first, -26.6% for the second.

First: CCOC(=O)Nc1sc(C(=O)N(C)C)c(C)c1C(=O)OCC
Second: CCOC(=O)c1c(C)[nH]c(C(=O)NCc2ccccc2OC)c1C
The activity change (PNC), negative = inhibition of the first is higher: 10.4% for the first, 4.85% for the second.

First: Cc1cc(Oc2ccc(Cl)cc2)nc(SCC(=O)c2ccccc2)n1
Second: Cc1cc(C)n(-c2cc(Oc3ccccc3)ncn2)n1
The activity change (PNC), negative = inhibition of the first is lower: 16.7% for the first, 61.7% for the second.

Going from Cc1ccc(OCc2nnc(NC(=O)OCC(C)C)s2)cc1 to Cc1ccc(SCC(=O)Nc2ncc(C)s2)cc1, the activity change (PNC), negative = inhibition rises from 26.9% to 34.4%.

Compared with O=[N+]([O-])c1ccccc1SNc1ccccn1, CNC(=S)N/N=C/c1ccc(OCc2ccccc2)c(Br)c1 is higher in activity change (PNC), negative = inhibition: -0.121% for the first, 23.4% for the second.

Going from Cc1cccc(N2C(=O)SC(SC(=Nc3ccccc3)Nc3ccccc3)C2=O)c1 (stereo unspecified) to O=C(c1cccc(C(=O)N2CCc3ccccc32)n1)N1CCc2ccccc21, the activity change (PNC), negative = inhibition falls from 64.7% to 8.65%.

Compared with Cc1cc(C)n(-c2nc(SCC(=O)N3CCCC3)c3c4c(sc3n2)CCCC4)n1, Cc1nc(SCC(=O)Nc2cc(C)on2)c2c3c(sc2n1)CCCC3 is lower in activity change (PNC), negative = inhibition: 26% for the first, -9.46% for the second.

Going from CC(=O)Nc1ccc(C(=O)OCC(=O)Nc2ccc([N+](=O)[O-])cc2C(F)(F)F)cc1 to Cc1ccsc1C(=O)N/N=C/c1ccc([N+](=O)[O-])cc1, the activity change (PNC), negative = inhibition rises from -8.91% to -4.41%.

Going from CCCCCCCCCOC1OC(CO)C(O)C(O)C1NC(C)=O (stereo unspecified) to CCOC(=O)C(C)Sc1nnc(CSc2nc3nc(C)cc(C)n3n2)o1 (stereo unspecified), the activity change (PNC), negative = inhibition falls from -8.39% to -12%.

Going from Cc1[nH]c2ccccc2c1C(=O)CSCC(=O)O to CCOC(=O)N1CCN(CC(=O)c2c(C)[nH]c3ccccc23)CC1, the activity change (PNC), negative = inhibition falls from -15.7% to -18.6%.

Going from CCOC(=O)c1cccnc1NC(=O)c1ccncc1 to Cc1ccc(OCCOCCOc2ccc(Br)cc2/C=N\NC(=O)c2ccncc2)cc1, the activity change (PNC), negative = inhibition falls from -1.7% to -9.62%.

First: COc1ccc(/C=C(\C#N)C(=O)NCCCn2ccnc2)cc1
Second: O=C(COC(=O)/C=C/c1cccc(Cl)c1)NCCc1ccccc1
The activity change (PNC), negative = inhibition of the first is higher: 60.5% for the first, -23.6% for the second.

Going from Oc1ccc(Br)cc1C=Nc1ccc2[nH]ncc2c1 to O=C(CCc1nc2ccccc2c(=O)[nH]1)OCC(=O)c1cccc(Cl)c1, the activity change (PNC), negative = inhibition falls from 18.8% to 9.28%.

Compared with O=C(c1cc(-c2ccc(O)cc2)on1)N1CCCc2ccccc21, Cc1ccc(C(=O)N2CC(=O)Nc3ccccc32)o1 is higher in activity change (PNC), negative = inhibition: -28.7% for the first, -19.5% for the second.

Compared with Cc1ccc(C(=O)OCc2nc(N)nc(Nc3ccccc3C)n2)cc1, Cc1ccc(OCC(=O)Nc2ccc(-c3nnc(-c4ccco4)o3)cc2)cc1 is higher in activity change (PNC), negative = inhibition: -25% for the first, 63.9% for the second.

First: COCC(=O)Nc1cc(C(=O)OC)cc(C(=O)OC)c1
Second: COc1ccc(-c2cc(C(=O)NC(Cc3c[nH]c4ccccc34)C(=O)O)c(C)o2)cc1OC (stereo unspecified)
The activity change (PNC), negative = inhibition of the first is lower: 0.32% for the first, 41% for the second.

Going from COc1cccc2c(O)cc(=O)n(C)c12 to COc1ccccc1/C=N\Nc1cc(C)nc(-n2nc(C)cc2C)n1, the activity change (PNC), negative = inhibition falls from 3.35% to -20.8%.

First: O=C(CN1CCN(c2ccc(O)cc2)CC1)Nc1cc(S(=O)(=O)N2CCOCC2)ccc1Cl
Second: O=C(COc1ccc(Cl)cc1)N1CCN(S(=O)(=O)c2ccc(Cl)cc2)CC1
The activity change (PNC), negative = inhibition of the first is higher: 32% for the first, -28.2% for the second.

Compared with COc1ccc(NC(=O)c2nc(-n3nc(C)cc3C)ccc2Cl)cc1Cl, COc1ccc(C(=O)ON=C2c3ccccc3-c3ccccc32)cc1OC is higher in activity change (PNC), negative = inhibition: -28.2% for the first, 2.98% for the second.

First: O=C(COc1ncnc2c(Cl)cc(Cl)cc12)N1CCN(S(=O)(=O)c2ccccc2)CC1
Second: O=C(Nc1cccc(F)c1)c1ccc(S(=O)(=O)N2CCCC2)cc1
The activity change (PNC), negative = inhibition of the first is higher: 25.7% for the first, 8.69% for the second.

Going from O=C(Nc1ccc(N2C(=O)c3cccc4cccc(c34)C2=O)cc1)c1ccc(N2CCCCC2)c([N+](=O)[O-])c1 to O=C1NC(=Nc2ccc(Cl)cc2)SC1Cc1cccc(Cl)c1Cl (stereo unspecified), the activity change (PNC), negative = inhibition rises from 12% to 66.6%.

In the case of O=C(CN1CCN(c2ncc(C(F)(F)F)cc2Cl)CC1)Nc1ccc2c(c1)OCO2, the activity change (PNC), negative = inhibition is reported as -86.4% (active).
For CC1CCN(c2ccc(C(=O)Nc3nnc(C4CC4)s3)cc2[N+](=O)[O-])CC1, the activity change (PNC), negative = inhibition was -87.1% (active).
For COc1ccc(NC(=O)COC(=O)c2ccc(NS(=O)(=O)/C=C/c3ccccc3)cc2)cc1, the activity change (PNC), negative = inhibition was -91.4% (active).
In the case of CCOC(=O)c1[nH]c2ccc(OC)cc2c1NC(=O)N1CCOCC1, the activity change (PNC), negative = inhibition is reported as -102% (active).
With CC(c1ccccn1)N(CCN(C)C)C(=S)Nc1ccccc1F (stereo unspecified) the activity change (PNC), negative = inhibition was -111% (active).
In the case of COc1ccccc1N1CCN(C(=O)c2c(-c3c(Cl)cccc3Cl)noc2C)CC1, the activity change (PNC), negative = inhibition is reported as -86.9% (active).
For Cc1onc(-c2ccccc2)c1C(=O)N1CCOCC1, the activity change (PNC), negative = inhibition was -109% (active).
With CCOC(=O)c1c(NC(C)=O)sc2c(O)c(Br)ccc12 the activity change (PNC), negative = inhibition was -80.8% (active).
With CCOCc1nnc(NC(=O)CSc2ccc(C)cc2)s1 the activity change (PNC), negative = inhibition was -89.8% (active).
For COCCn1c(C)cc(C(=O)CSc2ncnc3sc4c(c23)CCC4)c1C, the activity change (PNC), negative = inhibition was -100% (active).
In the case of Cc1[nH]c2ccccc2c1C(=O)COC(=O)c1c(-c2ccccc2)noc1C, the activity change (PNC), negative = inhibition is reported as -121% (active).
In the case of Brc1ccc(OCCn2ccnc2)cc1, the activity change (PNC), negative = inhibition is reported as -118% (active).
With Cc1cccc2cc3c(N)c(C(=O)N4CCCc5ccccc54)sc3nc12 the activity change (PNC), negative = inhibition was -97.5% (active).
For COc1cccc2c(C)c(C(=O)O)[nH]c12, the activity change (PNC), negative = inhibition was -100% (active).
With COc1ccc(Nc2cc(C)nc(-n3nc(C)cc3C)n2)cc1 the activity change (PNC), negative = inhibition was -93.3% (active).
For CC(=O)c1ccc(Oc2cc(C)nc(-n3nc(C)cc3C)n2)cc1, the activity change (PNC), negative = inhibition was -86.2% (active).
In the case of O=C(ON=C1CCN(S(=O)(=O)c2ccccc2)CC1)c1ccc(Cl)cc1, the activity change (PNC), negative = inhibition is reported as -100% (active).
In the case of Cc1ccc(NC(=O)c2sccc2C)cc1[N+](=O)[O-], the activity change (PNC), negative = inhibition is reported as -105% (active).
In the case of COc1ccc(OCC(=O)Nc2nnc(-c3ccco3)s2)cc1, the activity change (PNC), negative = inhibition is reported as -113% (active).
In the case of CCN1CCN(C(=O)C2(NC(=O)Nc3cccc(F)c3)CCCCC2)CC1, the activity change (PNC), negative = inhibition is reported as -83.6% (active).
